# Screening results (PubChem)
# The list is not random: actives were taken first. Their share in the collection is about 4.3%.
# MCF10A rereplic: induces DNA re-replication in MCF 10a normal breast cells | Potency, µM (top dose mostly 46.1 µM), for inactives: at the top dose activity, positive = re-replication, usual class: activators | MCF 10A DNA re-replication, Hoechst nuclear intensity, 48 h | 350,000 tested, 2.9% active | AID 624296; further: potency means the concentration at half of the fitted maximal effect; % of control where 0% means no effect; nearly all actives have a fitted effect of over 50% in size
# SW480 rerep: inducers of DNA re-replication in SW480 colon cancer cells; Potency, µM (titrated, usually from 46.1 µM), without a hit: at the top dose re-replication activation, most hits filed as activators; SW480 DNA re-replication, Hoechst DNA content imaging, 48 h; 340,000 tested, 1.8% active; AID 624297; further: potency means the concentration at half of the fitted maximal effect; % of control where 0% means no effect; nearly all actives have a fitted effect of over 55% in size
#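 250 cells/well; 23 nL cpd via pin tool; 48 hr, 37 C, 5% CO2; Hoechst 40 min; imager read of total nuclear intensity, ex 405/em 500-530 nm.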
# uPA surface inh: inhibitors of cell surface uPA generation; cell surface uPA generation assay, qHTS; Potency, µM (series often up to 38.3 µM), for the others: at the highest dose activity change, negative = inhibition, usual class: inhibitors; 330,000 tested, 0.31% active; AID 540303; active means well fitted inhibition curve with a large enough effect; inconclusive means small, poorly fitted or top-dose-only effect; inactive means no such curve, though single readings can be large or run the other way; tested in mouse RAW 264.7 cells; further: potency means the concentration at half of the fitted maximal effect; on the % scale 0 is the no-effect control and ±100 the full control effect; nearly all actives have a fitted effect of over 55% in size
# Giardia kill: kills Giardia lamblia. Giardia lamblia trophozoite viability. AID 540267. 340,000 tested, 0.15% active. activity change, % at 7.66 µM, hits read low; in the data active means activity change below about -80%; inconclusive means between about -30% and that limit;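 further: parasites exposed to compound for two days anaerobically before the ATP read; on the % scale 0 is the no-effect control and ±100 the full control effect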
#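 Viability, read as ATP luminescence: trophozoites at 100 cells/well, compound added, 48 hrs anaerobic at 37 deg C, then 15-30 min room-temperature development before reading.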
# * = called active by the depositor; u = inconclusive; x = not tested or not shown; [ ] = remark or other dose. Unless noted, the call rests on the fitted dose curve; in most records, active means well fitted activation curve with a large enough effect; inconclusive means small, poorly fitted or top-dose-only effect; inactive means no such curve, though single readings can be large or run the other way.
SMILES,MCF10A rereplic,SW480 rerep,uPA surface inh,Giardia kill
COc1ccc(/C=N/NC(=O)c2[nH]c3ccc(C)cc3c2-c2ccccc2)c(C(=O)O)c1OC,5.8µM*,u,-4%,-5
Cc1ccc(-c2[nH][nH]c(=O)c(=O)c2N=Nc2ccccc2)cc1,-1%,-2%,4%,-92*
CCN(CC(=O)Nc1ccc(NC(C)=O)cc1)C(=O)c1ccc(NC2CC2)c([N+](=O)[O-])c1,12%,5%,1%,-12
O=C(NNc1ccc(F)cc1F)c1cccs1,x,x,x,-1
COc1ccc(C(=O)Nc2ccc3ccccc3n2)c(OC)c1OC,23%,4%,2.8µM*,u
Cc1cc(Cl)ccc1Oc1ccc(C(N)=O)cc1[N+](=O)[O-],u,1%,-5%,-5
Cc1cc(=O)oc2cc(OCC(=O)N3c4ccccc4CC3C)ccc12 (configuration not stated),2.5µM*,1.6µM*,-10%,-2
COc1ccc(/C=C/C(=O)N(C)C2(C)CCS(=O)(=O)C2)cc1 (configuration not stated),3%,23µM*,-6%,-20
Cc1ccc(NC(=O)c2ccc(OC(=O)c3ccco3)cc2)cc1,21µM*,u,-14%,-26
COc1cc(OC)cc(C(=O)NCC(=O)NCc2ccccn2)c1,-14%,-45%,12%,10
CC(C)CC(C)c1cc(N)nc2nc3ccccc3n12 (configuration not stated),u,2%,-2%,33
Cc1ccc(NC(=O)CSc2nnc(-c3ccco3)c(-c3ccco3)n2)cc1,5.8µM*,16µM*,-7%,-6
CCCNC(=O)c1c(N)n(-c2cccc(OC)c2)c2nc3ccccc3nc12,7.3µM*,u,-2%,2
Oc1c(Cl)cc(Cl)cc1/C=N/c1nccs1,15µM*,-1%,-2%,-12
c1coc(CNc2nc[n+]3c4c2ncn4CC3)c1,x,x,x,13
CN(c1ccccc1)c1ncnc2c1ncn2C,1%,0%,1%,5
O=C(NCCC1CCCCN1S(=O)(=O)c1ccccc1)C(=O)Nc1ccc(F)cc1F (configuration not stated),18µM*,u,-9%,u
C=C(NC(=O)C(=C)NC(=O)c1csc(C2=NC3c4csc(n4)C4NC(=O)c5csc(n5)C(C(C)(O)C(C)O)NC(=O)C5CSC(=N5)/C(=C/C)NC(=O)C(C(C)O)NC(=O)c5csc(n5)C3(CC2)NC(=O)C(C)NC(=O)C(=C)NC(=O)C(=C)NC(=O)C(C(C)C)NC2C=Cc3c(C(C)O)cc(nc3C2O)C(=O)OC4C)n1)C(N)=O (configuration not stated),u,1.2µM*,-9%,-1
Cc1cc(NC(=O)NC(=O)c2ccccc2NC(=O)C(C)N)ccc1Oc1ncc(Br)cn1 (configuration not stated),u,2.9µM*,-10%,16
CCCCCCCCCCCC(=O)[O][Sn]([CH2]CCC)([CH2]CCC)[O]C(=O)CCCCCCCCCCC,11%,3%,x,x
COc1cccc2nc3c(C(=O)NCCN(C)C)cccc3cc12,-9%,9.2µM*,-7%,-5
CC(=O)NC(Cc1ccccc1)C(=O)OCC(=O)c1ccc(F)cc1 (configuration not stated),-1%,-4%,0%,13
Cc1cc(C)c2cc(C#N)c(N3CCCN(S(=O)(=O)c4ccccc4)CC3)nc2c1,4%,5%,-1%,4
Cc1nc(SCC(=O)NNC(=O)c2ccc(F)cc2)c2ccccc2n1,3%,-15%,1%,-6
Cc1ccc2nc(Cl)c(/C=C/C(=O)c3ccco3)cc2c1,u,-3%,-2%,-7
SMILES,MCF10A rereplic,SW480 rerep,uPA surface inh,Giardia kill
COc1cc(/C=N/Nc2nc(C)nc3c2cnn3-c2ccccc2)ccc1O,u,15µM*,-16%,-17
COc1cccc(C(=O)Nc2nnc(S(=O)(=O)N(C)Cc3ccccc3)s2)c1,3%,12µM*,2%,-26
CCOC(=O)c1c(NC(=O)c2c(-c3ccccc3)noc2C)sc(C)c1-c1ccccc1,u,u,-10%,-15
COc1ccc(S(=O)(=O)CCC(=O)N2CCN(c3ccc(C(C)=O)cc3)CC2)cc1,1%,3%,-2%,-8
COc1ccc2cc(CN(CC3CCCO3)C(=O)Nc3ccccc3OC)c(=O)[nH]c2c1 (configuration not stated),18µM*,15µM*,-19%,-25
O=C1NC[C@H](Cc2ccccc2)N(CC2CCN(CCc3ccc(-c4ccccc4)cc3)CC2)C1=O,u,-14%,7%,-5
CN1OC[C@@H]2CN(C(=O)CCc3ccccc3)[C@H](c3cccc(N4CCOCC4)c3)C[C@@H]21,0%,1%,7%,5
COc1ccc(NC(=O)c2ccc(Br)o2)cc1,-7%,-9%,-21%,-4
Cc1ncoc1C(=O)Nc1nccs1,4%,-8%,x,9
N#C/C(=C\c1c[nH]c2ccccc12)C(=O)Nc1ncc(Cc2ccc(Cl)cc2Cl)s1,3.3µM*,u,-3%,1
CCOc1ccccc1C1CC(=O)Nc2cc3c(cc21)OCO3 (configuration not stated),-2%,3%,2%,5
CCOC(=O)c1cc(-c2ccco2)nc2c1c(C)nn2-c1ccccc1,9.2µM*,15%,6%,-8
COc1ccc2c(c1)c(CC(=O)Nc1nnc(C3CC3)s1)c(C)n2C(=O)c1ccc(Cl)cc1,10µM*,u,4%,11
Cc1cc(C(C)(C)C)cc(C)c1CCNC(=O)c1c(C)noc1C,u,26%,1%,5
[O-][N+](=Nc1ccccc1)c1ccccc1,2%,1%,x,x
CN(c1ccc(F)cc1)S(=O)(=O)c1ccc(Cl)c(C(=O)NCC(c2ccco2)N2CCCCC2)c1 (configuration not stated),18%,-4%,-5%,7
CCOC(=O)CSc1nc2sc3c(c2c(=O)[nH]1)CC(C)(CC)OC3 (configuration not stated),-1%,5%,x,-6
N#C/C(=C/C1=C(N2CCOCC2)C(=C/c2ccc(Cl)cc2Cl)/CC1)C(=O)Nc1ccccc1F,-5%,-7%,3%,8
CN(CCN(C)c1nc(-c2cccs2)nc2ccccc12)C(=O)OC(C)(C)C,x,x,x,-2
CCCCCCCCCCCCCCCC(=O)Nc1ccn(C2OC(CO)C(O)C2O)c(=O)n1 (configuration not stated),-6%,2.6µM*,-7%,4
COC(C/C=C/C(=O)COCc1ccccc1)OC,u,u,7.1µM*,16
CCC(CC)C(=O)Nc1cccc(C(=O)N2CCOCC2)c1,-3%,-5%,7%,1
CCOC(=O)C1=C(C)N=c2s/c(=C\c3ccc(OCC(=O)O)cc3)c(=O)n2C1c1ccc(OC(C)C)cc1 (configuration not stated),15µM*,-40%,-3%,1
